Laboratory results from the supplement of paper PMC10849652.
The full data set covers some 7,900 targets. This sample favours those with a hit. About 0.6% of all pairs of compound and target were hits.

Compound: O=C(CCCCCCC(=O)Nc1ccccc1)NO [vorinostat]
Assay: log2 fold change, soluble protein after heating vs DMSO (PISA); higher = thermal stabilisation; K562 cells, 10 uM, 30 min; active = over 0.2 and 3.5 SD of the protein, either way, in both replicates (recomputed)
Procedure, shortened: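 Thermal stability values are relative to control samples and come from duplicates. They are expressed as log2 fold changes. For measurement, K562 cells (2×10^6 cells/mL) received 10 μM compound for 30 min, and aliquots were heated for 3 min over 48°C-58°C, pooled, and extracted at 4°C in PBS with 0.5% NP-40. Soluble protein, the supernatant after 21,000xg for 90 min, was quantified by TMTpro 16plex LC-MS/MS with equalised channel sums.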

Sequence of UniProt Q9BVJ6 (Q9BVJ6 whole entry, looked up): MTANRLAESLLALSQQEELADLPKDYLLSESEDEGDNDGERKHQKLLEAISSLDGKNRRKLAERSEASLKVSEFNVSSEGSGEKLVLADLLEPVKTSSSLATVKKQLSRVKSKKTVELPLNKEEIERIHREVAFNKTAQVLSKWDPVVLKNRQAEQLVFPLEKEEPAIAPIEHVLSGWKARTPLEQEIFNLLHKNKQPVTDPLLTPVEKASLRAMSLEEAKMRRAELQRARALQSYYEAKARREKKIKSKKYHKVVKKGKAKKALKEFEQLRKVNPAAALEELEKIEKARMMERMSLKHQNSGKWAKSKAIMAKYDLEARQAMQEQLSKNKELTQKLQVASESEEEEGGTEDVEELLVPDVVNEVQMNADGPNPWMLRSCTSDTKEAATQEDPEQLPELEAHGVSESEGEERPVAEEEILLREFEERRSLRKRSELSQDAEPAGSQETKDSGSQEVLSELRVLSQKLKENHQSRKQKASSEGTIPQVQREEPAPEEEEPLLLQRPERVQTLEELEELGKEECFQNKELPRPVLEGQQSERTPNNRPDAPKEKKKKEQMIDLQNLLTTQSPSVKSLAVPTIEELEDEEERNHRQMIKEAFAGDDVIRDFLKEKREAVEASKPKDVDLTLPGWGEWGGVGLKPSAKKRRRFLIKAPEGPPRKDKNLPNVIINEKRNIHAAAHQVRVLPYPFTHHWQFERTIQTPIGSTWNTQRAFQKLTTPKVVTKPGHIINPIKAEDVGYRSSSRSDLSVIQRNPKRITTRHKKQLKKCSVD
Sequence of UniProt Q96FX7 (Q96FX7 whole entry, looked up): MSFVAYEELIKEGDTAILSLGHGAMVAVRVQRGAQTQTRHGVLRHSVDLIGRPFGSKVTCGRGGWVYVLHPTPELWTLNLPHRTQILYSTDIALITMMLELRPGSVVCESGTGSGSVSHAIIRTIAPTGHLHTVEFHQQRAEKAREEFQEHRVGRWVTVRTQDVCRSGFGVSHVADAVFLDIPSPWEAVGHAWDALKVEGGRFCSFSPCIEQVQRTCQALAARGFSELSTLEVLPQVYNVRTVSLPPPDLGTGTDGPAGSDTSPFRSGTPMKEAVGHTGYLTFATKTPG
Sequence of UniProt Q9NP79 (Q9NP79 whole entry, looked up): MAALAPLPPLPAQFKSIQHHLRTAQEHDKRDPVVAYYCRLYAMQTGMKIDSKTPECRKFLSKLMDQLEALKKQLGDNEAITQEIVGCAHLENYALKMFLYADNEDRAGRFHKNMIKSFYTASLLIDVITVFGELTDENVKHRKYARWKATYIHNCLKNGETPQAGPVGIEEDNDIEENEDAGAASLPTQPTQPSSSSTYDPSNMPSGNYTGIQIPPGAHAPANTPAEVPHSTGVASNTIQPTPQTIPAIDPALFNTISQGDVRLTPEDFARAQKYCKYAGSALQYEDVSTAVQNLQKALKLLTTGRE
Sequence of UniProt Q969X6 (Q969X6 whole entry, looked up): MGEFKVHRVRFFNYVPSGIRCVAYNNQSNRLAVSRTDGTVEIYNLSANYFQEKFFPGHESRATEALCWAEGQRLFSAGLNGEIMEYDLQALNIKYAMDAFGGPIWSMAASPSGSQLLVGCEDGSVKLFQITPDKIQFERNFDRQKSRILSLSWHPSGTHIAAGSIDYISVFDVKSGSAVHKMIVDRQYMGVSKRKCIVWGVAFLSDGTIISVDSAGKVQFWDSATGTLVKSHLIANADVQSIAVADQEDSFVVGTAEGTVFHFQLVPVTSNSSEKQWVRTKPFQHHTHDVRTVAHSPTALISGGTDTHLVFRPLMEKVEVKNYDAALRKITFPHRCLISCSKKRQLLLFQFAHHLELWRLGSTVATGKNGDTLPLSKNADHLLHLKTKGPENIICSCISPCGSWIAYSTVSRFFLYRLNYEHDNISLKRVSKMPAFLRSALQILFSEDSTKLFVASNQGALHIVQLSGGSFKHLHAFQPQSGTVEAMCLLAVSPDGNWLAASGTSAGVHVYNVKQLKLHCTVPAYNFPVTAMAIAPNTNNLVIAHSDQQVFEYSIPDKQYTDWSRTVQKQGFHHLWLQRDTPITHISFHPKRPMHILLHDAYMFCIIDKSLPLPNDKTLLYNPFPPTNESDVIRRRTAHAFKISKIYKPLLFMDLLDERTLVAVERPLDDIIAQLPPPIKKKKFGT
Sequence of UniProt Q15629 (Q15629 whole entry, looked up): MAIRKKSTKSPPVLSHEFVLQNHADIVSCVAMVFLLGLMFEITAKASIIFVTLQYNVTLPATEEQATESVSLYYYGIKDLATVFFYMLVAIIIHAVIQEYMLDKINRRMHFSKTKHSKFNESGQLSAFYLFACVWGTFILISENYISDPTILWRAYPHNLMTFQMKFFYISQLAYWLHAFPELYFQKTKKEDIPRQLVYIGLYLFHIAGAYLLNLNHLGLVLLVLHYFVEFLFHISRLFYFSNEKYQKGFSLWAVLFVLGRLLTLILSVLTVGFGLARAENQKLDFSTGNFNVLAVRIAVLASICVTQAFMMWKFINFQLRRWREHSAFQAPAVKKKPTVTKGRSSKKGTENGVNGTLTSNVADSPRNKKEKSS
Sequence of UniProt O94874 (O94874 whole entry, looked up): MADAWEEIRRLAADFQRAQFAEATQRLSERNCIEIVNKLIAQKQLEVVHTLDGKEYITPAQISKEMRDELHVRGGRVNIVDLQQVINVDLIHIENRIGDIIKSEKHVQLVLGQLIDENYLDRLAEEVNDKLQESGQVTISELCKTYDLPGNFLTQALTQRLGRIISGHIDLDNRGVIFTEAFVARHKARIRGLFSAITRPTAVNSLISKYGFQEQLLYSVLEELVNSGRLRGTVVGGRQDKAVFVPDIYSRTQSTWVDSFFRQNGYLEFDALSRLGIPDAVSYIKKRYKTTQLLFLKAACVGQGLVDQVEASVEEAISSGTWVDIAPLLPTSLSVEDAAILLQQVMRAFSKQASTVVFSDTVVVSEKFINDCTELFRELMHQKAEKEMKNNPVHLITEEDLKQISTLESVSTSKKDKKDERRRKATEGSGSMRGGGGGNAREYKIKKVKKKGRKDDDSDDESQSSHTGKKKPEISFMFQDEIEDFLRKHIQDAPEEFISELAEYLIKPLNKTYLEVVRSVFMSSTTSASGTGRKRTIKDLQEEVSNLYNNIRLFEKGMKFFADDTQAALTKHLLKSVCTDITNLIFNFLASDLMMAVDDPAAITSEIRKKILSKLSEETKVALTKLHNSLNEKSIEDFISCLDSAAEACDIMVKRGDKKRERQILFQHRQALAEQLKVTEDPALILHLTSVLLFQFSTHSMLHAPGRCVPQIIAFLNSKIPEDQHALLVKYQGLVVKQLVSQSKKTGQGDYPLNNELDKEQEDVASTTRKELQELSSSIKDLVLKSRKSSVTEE
Sequence of UniProt O00220 (O00220 whole entry, looked up): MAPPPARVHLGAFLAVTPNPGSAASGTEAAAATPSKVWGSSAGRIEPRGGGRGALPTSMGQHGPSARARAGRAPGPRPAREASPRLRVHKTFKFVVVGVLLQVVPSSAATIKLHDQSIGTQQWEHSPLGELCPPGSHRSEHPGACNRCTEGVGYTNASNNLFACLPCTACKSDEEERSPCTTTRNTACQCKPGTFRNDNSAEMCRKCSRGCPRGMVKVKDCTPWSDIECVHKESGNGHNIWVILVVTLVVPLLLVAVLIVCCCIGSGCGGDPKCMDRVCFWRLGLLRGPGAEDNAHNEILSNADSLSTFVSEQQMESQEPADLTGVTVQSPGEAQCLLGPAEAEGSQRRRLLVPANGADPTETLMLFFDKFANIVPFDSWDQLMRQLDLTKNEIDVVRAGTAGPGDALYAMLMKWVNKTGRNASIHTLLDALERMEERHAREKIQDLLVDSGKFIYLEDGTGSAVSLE
Sequence of UniProt Q96K49 (Q96K49 whole entry, looked up): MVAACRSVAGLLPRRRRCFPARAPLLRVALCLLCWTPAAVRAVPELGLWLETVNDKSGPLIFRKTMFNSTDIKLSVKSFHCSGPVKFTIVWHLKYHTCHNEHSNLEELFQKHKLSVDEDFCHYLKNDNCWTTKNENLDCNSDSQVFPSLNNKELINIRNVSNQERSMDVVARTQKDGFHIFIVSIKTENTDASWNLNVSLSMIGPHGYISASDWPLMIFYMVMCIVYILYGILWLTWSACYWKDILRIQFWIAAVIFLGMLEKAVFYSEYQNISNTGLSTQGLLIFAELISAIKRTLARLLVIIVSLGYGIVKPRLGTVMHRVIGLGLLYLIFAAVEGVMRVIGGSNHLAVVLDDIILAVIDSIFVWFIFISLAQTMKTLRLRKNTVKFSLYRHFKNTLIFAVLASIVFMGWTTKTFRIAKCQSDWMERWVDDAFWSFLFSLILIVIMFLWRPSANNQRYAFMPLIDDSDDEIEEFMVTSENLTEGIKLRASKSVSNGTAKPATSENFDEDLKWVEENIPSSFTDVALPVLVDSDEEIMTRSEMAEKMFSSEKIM
Sequence of UniProt Q16763 (Q16763 whole entry, looked up): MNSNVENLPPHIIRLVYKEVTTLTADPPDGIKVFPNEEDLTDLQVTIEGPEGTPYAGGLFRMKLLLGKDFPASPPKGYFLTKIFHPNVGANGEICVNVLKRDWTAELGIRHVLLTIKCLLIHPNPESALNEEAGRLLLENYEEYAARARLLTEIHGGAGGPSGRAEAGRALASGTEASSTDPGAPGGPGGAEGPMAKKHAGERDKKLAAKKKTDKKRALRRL
Sequence of UniProt Q9UDW1 (Q9UDW1 whole entry, looked up): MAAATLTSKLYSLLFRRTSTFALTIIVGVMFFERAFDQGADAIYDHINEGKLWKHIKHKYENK
Sequence of UniProt P21796 (P21796 whole entry, looked up): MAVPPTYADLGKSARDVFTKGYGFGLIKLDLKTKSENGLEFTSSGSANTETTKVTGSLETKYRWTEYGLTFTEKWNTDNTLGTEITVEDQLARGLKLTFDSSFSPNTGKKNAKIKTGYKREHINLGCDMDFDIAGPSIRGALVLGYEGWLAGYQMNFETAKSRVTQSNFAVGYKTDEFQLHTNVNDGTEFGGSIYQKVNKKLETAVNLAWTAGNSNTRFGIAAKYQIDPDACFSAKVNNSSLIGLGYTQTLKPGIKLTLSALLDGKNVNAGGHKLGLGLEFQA

log2 fold change, inactive:
VTA1 (UniProt Q9NP79) 0.036
UBE4B isoform 4 (UniProt O95155) 0.023
USO1 isoform 2 (UniProt O60763) 0.018
VPS16 (UniProt Q9H269) 0.16
WAPL isoform 3 (UniProt Q7Z5K2) 0.082
VTI1A (UniProt Q96AJ9) 0.028
VPS8 (UniProt Q8N3P4) 0.158
UFL1 (UniProt O94874) 0.074
UTP4 (UniProt Q969X6) -0.051
UTP14A (UniProt Q9BVJ6) 0
UGGT1 (UniProt Q9NYU2) -0.004
VPS18 (UniProt Q9P253) 0.089
UBA6 0.011
TMEM161A (UniProt Q9NX61) 0.006
TNFRSF10A (UniProt O00220) -0.178
TRMT61A (UniProt Q96FX7) 0.03
TRAPPC8 (UniProt Q9Y2L5) 0.053
UBE2S (UniProt Q16763) 0.002
UBE2E3 (UniProt Q969T4) 0.103
UCHL5 (UniProt Q9Y5K5) 0.063
VTI1B (UniProt Q9UEU0) -0.035
TNPO1 (UniProt Q92973) 0.051
UQCR10 (UniProt Q9UDW1) 0.187
TMEM87B (UniProt Q96K49) 0.057
USP34 (UniProt Q70CQ2) 0.118
USP14 (UniProt P54578) -0.03
VPS51 (UniProt Q9UID3) -0.035
UBE2J1 (UniProt Q9Y385) -0.019
UBE3D (UniProt Q7Z6J8) 0.056
TRAM1 (UniProt Q15629) 0.034
TOP2A isoform 4 (UniProt P11388) 0.034
XPNPEP3 (UniProt Q9NQH7) -0.002
TRAPPC2L (UniProt Q9UL33) 0.068
XPO5 (UniProt Q9HAV4) 0.065
WDHD1 (UniProt O75717) 0.119
VDAC1 (UniProt P21796) -0.044
